Assay results published in PubChem BioAssay (NCATS).
Values joined by “and” are separate entries in the source; they are usually repeats but may differ in a detail not shown here. Equal values may be shown once. Results filed as inconclusive are left out. Active and inactive are the calls of the source. Unless noted, calls come from the whole dose curve.

Assays:
[1] = qHTS drug screen for cell cycle checkpoint inhibitors in PARPi-resistant BRCA-mutant ovarian cancer cell lines. (AID 1963452); conditions: PEO1/OlaR viability, CellTiter-Glo luminescence, 96 h; for Z-AUC: stronger effect = lower value
Method in brief: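 PEO1, PEO4 and PEO1/OlaR ovarian cancer cells, 600 per well, exposed 96 h at 37C to a dilution series. Viability read by CellTiter-Glo luminescence, normalized to DMSO and empty wells; activity summarized as Z-AUC.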

[2] = test system: 7G8; assay: qHTS profiling for inhibitors of Plasmodium falciparum proliferation (AID 504749; active = well fitted inhibition curve with a large enough effect; note: nearly all actives have a fitted effect of over 60% in size); conditions: P. falciparum in erythrocytes, SYBR Green DNA, 72 h; series mostly up to 28.7 µM
Method in brief: (§1)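 Infected RBCs, 0.3% parasitemia/2.5% Hct final; cpd 72 h, 37 C, 5% CO2; lysis buffer with saponin/triton/SYBR Green I, o/n RT dark; FI 485/535; norm. to artemisinin (0.29 uM) and DMSO.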

[3] = test system: CP191; assay: as above; conditions: P. falciparum in erythrocytes, SYBR Green DNA, 72 h; series mostly up to 28.7 µM
Method in brief: as §1

[4] = test system: CP194; assay: as above; conditions: P. falciparum in erythrocytes, SYBR Green DNA, 72 h; series mostly up to 28.7 µM
Method in brief: as §1

[5] = test system: CP201; assay: as above; conditions: P. falciparum in erythrocytes, SYBR Green DNA, 72 h; series mostly up to 28.7 µM
Method in brief: as §1

[6] = test system: CP203; assay: as above; conditions: P. falciparum in erythrocytes, SYBR Green DNA, 72 h; series mostly up to 28.7 µM
Method in brief: as §1

[7] = test system: CP211; assay: as above; conditions: P. falciparum in erythrocytes, SYBR Green DNA, 72 h; series mostly up to 28.7 µM
Method in brief: as §1

[8] = test system: CP215; assay: as above; conditions: P. falciparum in erythrocytes, SYBR Green DNA, 72 h
Method in brief: as §1

[9] = measured here: PEO1 parental Z-AUC
Potency is the fitted concentration of half-maximal effect.

## C[C@@H]1COCCN1c1cc(=O)n2c(n1)N(Cc1cncc(Cl)c1)[C@H](C(F)(F)F)CC2
[1]
  Z-AUC: -0.103 (inactive)
[1]; [9]
  Z-AUC: -0.0406
[1]; measured here: PEO4 Z-AUC
  Z-AUC: -0.0495

## O=C(NCCCNC(=O)c1ccc[nH]c1=O)c1cc(-c2ccccc2)on1
[1]
  Z-AUC: 0.194 (inactive)
[1]; [9]
  Z-AUC: 0.0234
[1]; measured here: PEO4 Z-AUC
  Z-AUC: -0.178

## NCC1CCN(c2nccc(-c3ccc4ccccc4c3)n2)CC1
[1]
  Z-AUC: -1.15 (inactive)
[1]; [9]
  Z-AUC: 0.563
[1]; measured here: PEO4 Z-AUC
  Z-AUC: -0.738

## O=C(Nc1cccnc1)c1cc(-c2ccnc(F)c2)ccc1OCc1ccccc1
[1]
  Z-AUC: -0.389 (inactive)
[1]; [9]
  Z-AUC: -0.74
[1]; measured here: PEO4 Z-AUC
  Z-AUC: -0.497

## CN1CCN(c2ccc(-c3cccc(CN4CCOCC4)c3)cc2NC(=O)c2c[nH]c(=O)cc2C(F)(F)F)CC1
[1]
  Z-AUC: 0.777 (inactive)
[1]; [9]
  Z-AUC: 0.269
[1]; measured here: PEO4 Z-AUC
  Z-AUC: 0.524

## CCCc1cc(C)[nH]c(=O)c1CNC(=O)c1cc(-c2ccc(N3CCN(C(C)C)CC3)nc2)cc2c1cnn2C(C)C
[1]
  Z-AUC: 0.233 (inactive)
[1]; [9]
  Z-AUC: 0.123
[1]; measured here: PEO4 Z-AUC
  Z-AUC: 0.0189

## C=CC(=O)Nc1cccc(Nc2nc(Nc3ccc(OCCOC)cc3)ncc2F)c1
[1]
  Z-AUC: -0.82 (inactive)
[1]; [9]
  Z-AUC: -1.21
[1]; measured here: PEO4 Z-AUC
  Z-AUC: -1.08

## CCCc1cc(C)[nH]c(=O)c1CNC(=O)c1cc(-c2ccnc(N3CCN(C)CC3)c2)cc2c1cnn2C(C)C
[1]
  Z-AUC: -1.33 (inactive)
[1]; [9]
  Z-AUC: -1.11
[1]; measured here: PEO4 Z-AUC
  Z-AUC: -1.01

## CN1C(=O)c2sccc2N(C)c2nc(Nc3ccc(S(N)(=O)=O)cc3)ncc21
[1]
  Z-AUC: -1.71 (inactive)
[1]; [9]
  Z-AUC: -0.96
[1]; measured here: PEO4 Z-AUC
  Z-AUC: -1.18

## C[C@H](Nc1ncnc2nc[nH]c12)c1cc2cccc(Cl)c2c(=O)n1-c1ccccc1
[1]
  Z-AUC: -0.68 (inactive) and -0.929 (inactive)
[1]; [9]
  Z-AUC: 0.702 and -0.975
[1]; measured here: PEO4 Z-AUC
  Z-AUC: 0.729 and -0.588

## CCCC(CCC)C(=O)Nc1ccn([C@@H]2O[C@H](CO)[C@@H](O)C2(F)F)c(=O)n1
[1]
  Z-AUC: -1.13 (inactive)
[1]; [9]
  Z-AUC: -1.5
[1]; measured here: PEO4 Z-AUC
  Z-AUC: -0.847

## Cc1ccc(C(=O)Nc2ccc(CN3CCN(C)CC3)c(C(F)(F)F)c2)cc1C#Cc1cnc2[nH]ncc2c1
[1]
  Z-AUC: -1.39 (inactive)
[1]; [9]
  Z-AUC: -0.429
[1]; measured here: PEO4 Z-AUC
  Z-AUC: -0.168

## COC1C(OC(=O)/C=C/C=C/C=C/C=C/C(=O)O)CCC2(CO2)C1C1(C)OC1CC=C(C)C (stereo unspecified)
[2]
  Potency: 5.6 nM (active)
[3]
  Potency: 50.1 nM (active)
[4]
  Potency: 536 nM (active)
[5]
  Potency: 7570 nM (active)
[6]
  Potency: 2690 nM (active)
[7]
  Potency: 37.9 nM (active)
[8]
  Potency: 6010 nM (active)

## Cn1ncc(Cl)c1-c1cc(C(=O)NC(CN)Cc2ccc(F)c(F)c2)oc1Cl (stereo unspecified)
[1]
  Z-AUC: 0.713 (inactive)
[1]; [9]
  Z-AUC: 0.319
[1]; measured here: PEO4 Z-AUC
  Z-AUC: 0.353

## CCn1c(=O)c(-c2ccc(-c3cncs3)cc2Cl)cc2cnc(Nc3ccc(N4CCN(C)CC4)cc3)nc21
[1]
  Z-AUC: -1.32 (inactive)
[1]; [9]
  Z-AUC: -0.743
[1]; measured here: PEO4 Z-AUC
  Z-AUC: -0.961

## O=c1[nH]c([C@@H]2CCCN2)nc2c1oc1ccc(Cl)cc12
[1]
  Z-AUC: 0.967 (inactive)
[1]; [9]
  Z-AUC: 1.19
[1]; measured here: PEO4 Z-AUC
  Z-AUC: 1.1

## CN(C)N(C)C(=O)[C@@]1(Cc2ccccc2)CCCN(C(=O)[C@@H](Cc2c[nH]c3ccccc23)NC(=O)C(C)(C)N)C1
[1]
  Z-AUC: -0.303 (inactive)
[1]; [9]
  Z-AUC: -0.129
[1]; measured here: PEO4 Z-AUC
  Z-AUC: 0.0758

## Cc1cc(F)c(C(=O)Nc2cccc(-c3nncn3C(C)C)n2)cc1-n1cnc(C2CC2)c1
[1]
  Z-AUC: -0.535 (inactive)
[1]; [9]
  Z-AUC: -0.555
[1]; measured here: PEO4 Z-AUC
  Z-AUC: -0.37

## FC(F)(F)c1ccc(CNc2ccc(Cc3c[nH]c4ncc(Cl)cc34)cn2)cn1
[1]
  Z-AUC: 1.12 (inactive)
[1]; [9]
  Z-AUC: 1.06
[1]; measured here: PEO4 Z-AUC
  Z-AUC: 1.21

## COc1ccc(-c2c(C)nn3c(NCCN4CCOCC4)cc(C)nc23)cc1OC
[1]
  Z-AUC: 0.717 (inactive)
[1]; [9]
  Z-AUC: 0.787
[1]; measured here: PEO4 Z-AUC
  Z-AUC: 0.395

## CCCC1(CCC)CCC2(CCN(CCCN(CC)CC)C2)CC1
[1]
  Potency: 3890 nM (active)
[1]; [9]
  Z-AUC: -2.03
[1]; measured here: PEO4 Z-AUC
  Z-AUC: -1.83

## NC(=O)c1cnc(N[C@@H]2CCCC[C@@H]2N)nc1Nc1cccc(-n2nccn2)c1
[1]
  Z-AUC: 0.565 (inactive)
[1]; [9]
  Z-AUC: -0.0999
[1]; measured here: PEO4 Z-AUC
  Z-AUC: 0.242

## Cc1sc2c(c1C)C(c1ccc(Cl)cc1)=N[C@@H](CC(=O)Nc1ccc(OCCOCCOCCOCCNc3cccc4c3C(=O)N(C3CCC(=O)NC3=O)C4=O)cc1)c1nnc(C)n1-2 (stereo partly specified)
[1]
  Z-AUC: -1.58 (inactive)
[1]; [9]
  Z-AUC: -2.13
[1]; measured here: PEO4 Z-AUC
  Z-AUC: -1.49

## CCN(c1cc(-c2ccc(CN3CCOCC3)cc2)cc(C(=O)NCc2c(C)cc(C)[nH]c2=O)c1C)C1CCOCC1
[1]
  Z-AUC: 0.506 (inactive)
[1]; [9]
  Z-AUC: 0.489
[1]; measured here: PEO4 Z-AUC
  Z-AUC: 0.0284
